“And” between values parts separate entries of the source, which are not always exact repeats. Equal entries are not always repeated. In all, about 5,500 compounds went through this assay and about 2,000 (36%) were called active. Another 18% or so got no clear call; they are omitted. Cut-off read from the data, not from the text of the source: active = normalized growth mostly below about 0.91 (no sharp cut-off); inconclusive = no clear call, values can overlap the other calls; inactive = mostly above about 0.92. Some of the results follow.
Assay: chemical genetic growth profiling, strain panel (AID 1159580);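 note: tested at 20 µM; growth read once vehicle control cultures reached saturation at 30 °C; 1 = growth at the plate median or of vehicle wells; lower values mean less growth of the strain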
Conditions: S. cerevisiae deletion strains, growth OD
[1] = locus YAL013W, strain DEP1, hits give low values
[2] = locus YMR307W, strain GAS1, hits give low values
[3] = locus YNL322C, strain KRE1, hits give low values

Measured: normalized growth

NC(N)=N[C@@H](CCC(=O)O)C(=O)O
inactive: [1] 1.03 | locus YAL040C, strain CLN3, hits give low values 1.09 | locus YCL061C, strain MRC1 (second series), hits give low values 1.01 | locus YDR363W, strain ESC2, hits give low values 1.02 | locus YER002W, strain NOP16, hits give low values 1 | [2] 1.01 | locus YNL128W, strain TEP1, hits give low values 1 | locus YNL153C, strain GIM3, hits give low values 1.02 | locus YNL175C, strain NOP13, hits give low values 1.01 | locus YNL197C, strain WHI3, hits give low values 1.02 | locus YNL224C, strain SQS1, hits give low values 1 | [3] 1.02 | locus YOR083W, strain WHI5 (second series), hits give low values 1.04

C[N+]1(C)C2CC[C@H]1CC(OC(=O)C(O)c1ccccc1)C2 (stereo partly drawn)
inactive: [1] 0.996 | locus YAL021C, strain ccr4, hits give low values 1.02 | locus YAL026C, strain drs2, hits give low values 1 | locus YAL030W, strain snc1, hits give low values 0.999 | locus YBL061C, strain skt5, hits give low values 1 | locus YBR009C, strain hhf1, hits give low values 0.996 | locus YBR021W, strain FUR4, hits give low values 0.985 | locus YBR023C, strain chs3, hits give low values 0.992 | locus YBR171W, strain sec66, hits give low values 1 | locus YBR229C, strain ROT2, hits give low values 0.996 | locus YBR231C, strain swc5, hits give low values 1 | locus YBR279W, strain paf1, hits give low values 1.01 | locus YCL011C, strain gbp2, hits give low values 0.984 | locus YCL016C, strain dcc1, hits give low values 0.971 | locus YCL029C, strain bik1, hits give low values 0.995 | locus YCL061C, strain MRC1, hits give low values 0.998 | locus YCL069W, strain vba3, hits give low values 0.996 | locus YCR088W, strain abp1, hits give low values 0.993 | locus YDL005C, strain med2, hits give low values 0.991 | locus YDL035C, strain GPR1, hits give low values 0.993 | locus YDL040C, strain nat1, hits give low values 0.997 | locus YDL074C, strain BRE1, hits give low values 1.01 | locus YDL101C, strain DUN1, hits give low values 0.996 | locus YDL134C, strain PPH21, hits give low values 1.01 | locus YDL185W, strain tfp1, hits give low values 1.01 | locus YDL192W, strain arf1, hits give low values 1.02 | locus YDR001C, strain nth1, hits give low values 0.993 | locus YDR069C, strain doa4, hits give low values 1.02 | locus YDR101C, strain arx1, hits give low values 0.976 | locus YDR137W, strain rgp1, hits give low values 0.992 | locus YDR159W, strain sac3, hits give low values 1.03 | locus YDR162C, strain NBP2, hits give low values 0.997 | locus YDR195W, strain ref2 1.01 | locus YDR297W, strain sur2, hits give low values 1 | locus YDR318W, strain mcm21, hits give low values 1.02 | locus YDR334W, strain swr1, hits give low values 1 | locus YDR335W, strain msn5, hits give low values 1 | locus YDR388W, hits give low values 1.01 | locus YDR392W, strain spt3, hits give low values 0.94 | locus YDR502C, strain sam2, hits give low values 1.02 | locus YEL003W, strain gim4, hits give low values 1.01 | locus YEL037C, strain rad23, hits give low values 1 | locus YEL061C, strain CIN8 (second series), hits give low values 1 | locus YEL061C, strain CIN8, hits give low values 0.995 | locus YER015W, strain faa2, hits give low values 1 | locus YER016W, strain bim1, hits give low values 1.01 | locus YER110C, hits give low values 1.02 | locus YER111C, strain swi4, hits give low values 0.997 | locus YER155C, strain BEM2 (second series), hits give low values 1 | locus YER155C, strain BEM2, hits give low values 0.988 | locus YER167W, strain BCK2, hits give low values 0.977 | locus YFR010W, strain ubp6, hits give low values 1 | locus YGL078C, strain dbp3, hits give low values 1.03 | locus YGL086W, strain mad1, hits give low values 1 | locus YGL167C, strain pmr1, hits give low values 1.01 | locus YGL173C, strain kem1, hits give low values 1.01 | locus YGL227W, strain vid30, hits give low values 0.988 | locus YGL240W, strain doc1, hits give low values 1.01 | locus YGL248W, strain PDE1, hits give low values 0.999 | locus YGL253W, strain hxk2, hits give low values 1 | locus YGR135W, strain pre9, hits give low values 1.04 | locus YGR229C, strain SMI1, hits give low values 0.976 | locus YGR252W, strain gcn5, hits give low values 1.03 | locus YHR013C, strain ard1, hits give low values 0.999 | locus YHR027C, strain rpn1, hits give low values 1.01 | locus YHR030C, strain SLT2, hits give low values 0.978 and 0.976 | locus YHR079C, strain IRE1 (second series), hits give low values 1.01 | locus YHR079C, strain IRE1, hits give low values 0.967 | locus YHR094C, strain hxt1, hits give low values 1.01 | locus YHR129C, strain ARP1, hits give low values 1.01 | locus YHR142W, strain chs7, hits give low values 0.973 | locus YHR200W, strain rpn10, hits give low values 1.02 | locus YIL066C, strain RNR3, hits give low values 0.999 | locus YIL073C, strain SPO22, hits give low values 1.05 | locus YIL125W, strain kgd1, hits give low values 0.995 | locus YIR030C, strain dcg1, hits give low values 1.01 | locus YJL092W, strain hpr5, hits give low values 0.995 | locus YJL095W, strain BCK1 (second series), hits give low values 0.999 | locus YJL095W, strain BCK1, hits give low values 1.01 and 0.993 | locus YJL115W, strain asf1, hits give low values 0.987 | locus YJL129C, strain trk1, hits give low values 1.01 | locus YJL134W, strain LCB3, hits give low values 0.989 | locus YJL154C, strain vps35, hits give low values 0.993 | locus YJL164C, strain tpk1, hits give low values 1 | locus YJL166W, strain qcr8, hits give low values 0.999 | locus YJL168C, strain set2, hits give low values 1.01 | locus YJL187C, strain SWE1 (second series), hits give low values 1 | locus YJL187C, strain SWE1, hits give low values 1 | locus YJR043C, strain POL32, hits give low values 1 | locus YJR066W, strain TOR1, hits give low values 0.928 | locus YKL009W, strain mrt4, hits give low values 1.01 | locus YKL068W, hits give low values 1 | locus YKL085W, strain MDH1 (second series), hits give low values 1 | locus YKL085W, strain MDH1, hits give low values 1 | locus YKL160W, strain elf1, hits give low values 1 | locus YKL190W, strain CNB1, hits give low values 0.985 | locus YKR001C, strain vps1, hits give low values 0.996 | locus YKR026C, strain gcn3, hits give low values 0.999 | locus YKR091W, strain srl3, hits give low values 0.997 | locus YLL001W, strain dnm1, hits give low values 0.98 | locus YLL026W, hits give low values 0.999 | locus YLL041C, strain sdh2, hits give low values 1 | locus YLR027C, strain aat2, hits give low values 1 | locus YLR039C, strain RIC1, hits give low values 0.967 | locus YLR058C, strain SHM2, hits give low values 1.01 | locus YLR102C, strain apc9, hits give low values 1.02 | locus YLR113W, strain HOG1, hits give low values 1 | locus YLR221C, strain rsa3, hits give low values 0.955 | locus YLR258W, strain gsy2, hits give low values 0.983 | locus YLR262C, strain YPT6 (second series), hits give low values 1 | locus YLR262C, strain YPT6, hits give low values 0.977 | locus YLR268W, strain sec22, hits give low values 1.03 | locus YLR320W, strain mms22, hits give low values 0.978 | locus YLR330W, strain CHS5, hits give low values 1 | locus YLR342W, strain FKS1 (second series), hits give low values 1 | locus YLR342W, strain FKS1, hits give low values 1 | locus YLR357W, strain rsc2, hits give low values 1.01 | locus YLR370C, strain arc18, hits give low values 0.993 | locus YLR371W, strain rom2, hits give low values 1 | locus YLR384C, strain iki3, hits give low values 0.994 | locus YLR418C, strain cdc73, hits give low values 1.05 | locus YML016C, strain PPZ1, hits give low values 1.01 | locus YML032C, strain rad52, hits give low values 0.999 | locus YML120C, strain ndi1, hits give low values 0.964 | locus YML124C, strain tub3, hits give low values 1.01 | locus YMR058W, strain fet3, hits give low values 1.01 | locus YMR078C, strain ctf18, hits give low values 1.03 | locus YMR125W, strain sto1, hits give low values 0.996 | locus YMR129W, hits give low values 0.999 | locus YMR205C, strain PFK2, hits give low values 0.992 | locus YMR223W, strain ubp8, hits give low values 1.02 | locus YMR231W, strain pep5, hits give low values 1 | [2] 0.983 | locus YNL067W, strain RPL9B, hits give low values 0.995 | locus YNL071W, strain lat1, hits give low values 1 | locus YNL183C, strain NPR1, hits give low values 0.956 | locus YNL209W, strain ssb2, hits give low values 1 | locus YNL233W, strain BNI4, hits give low values 1 | locus YNL248C, strain rpa49, hits give low values 1 | locus YNL250W, strain rad50, hits give low values 1.02 | locus YNL271C, strain bni1, hits give low values 1.02 | locus YNL298W, strain CLA4, hits give low values 1.03 | locus YNL307C, strain MCK1, hits give low values 1.02 | locus YNL322C, strain KRE1 (second series), hits give low values 0.991 | [3] 0.998 | locus YNR049C, strain mso1, hits give low values 1.01 | locus YNR052C, strain pop2, hits give low values 1.02 | locus YOL012C, strain htz1 1.26 | locus YOL147C, strain pex11, hits give low values 1.02 | locus YOR001W, strain rrp6, hits give low values 1.03 | locus YOR061W, strain CKA2, hits give low values 1.01 | locus YOR069W, strain VPS5, hits give low values 0.987 | locus YOR070C, strain gyp1, hits give low values 0.999 | locus YOR080W, strain dia2, hits give low values 0.994 | locus YOR083W, strain WHI5, hits give low values 1 | locus YOR106W, strain vam3, hits give low values 1 | locus YOR136W, strain idh2, hits give low values 1.02 | locus YOR144C, strain elg1, hits give low values 1.01 | locus YOR184W, strain ser1, hits give low values 1.03 | locus YOR231W, strain MKK1, hits give low values 0.983 | locus YOR265W, strain rbl2, hits give low values 0.996 | locus YOR270C, strain vph1, hits give low values 1.01 | locus YOR290C, strain snf2, hits give low values 0.966 | locus YOR316C, strain cot1, hits give low values 1.02 | locus YPL051W, strain arl3, hits give low values 1.01 | locus YPL055C, strain LGE1, hits give low values 0.985 | locus YPL078C, strain atp4, hits give low values 1 | locus YPL106C, strain sse1, hits give low values 0.99 | locus YPL240C, strain hsp82, hits give low values 0.997 | locus YPL256C, strain CLN2, hits give low values 0.982 | locus YPR119W, strain clb2, hits give low values 1.01 | locus YPR141C, strain kar3, hits give low values 1.02 | locus YPR163C, strain tif3, hits give low values 1.02 | locus YPR167C, strain met16, hits give low values 1.02 | strain wtn01, hits give low values 1.03

Source: PubChem BioAssay AID1159580 (chemical genetic matrix, 2015)
